Assay results from PubChem BioAssay (NCATS).
Inconclusive results are not listed. Entries that show only a call come without a potency. Active and inactive are the calls of the source. Calls follow the shape of the dose curve; as a rule, active = well fitted cell-killing curve with a large enough effect; inconclusive = small, poorly fitted or top-dose-only effect, or effect the other way; inactive = no such curve, though single readings can be large or run the other way.

Experiment: Quantitative High-Throughput drug screen in 47 multiple myeloma cell lines against the NCATS MIPE library collection: OCIMY5_PLB cell viability assay (AID 1918988); also: nearly all actives have a fitted effect of over 65% in size
Settings: OCI-MY5 myeloma viability, ATP luminescence, 48 h; series mostly up to 45.8 µM
Summary of the method: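 500 cells/well; MIPE 4.0 drugs pin-transferred; 48 h, 37C, 5% CO2. CellTiter-Glo, 5 min RT, luminescence. Controls: DMSO 100%, media 0%.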
Potency is read from the fitted curve at half-maximal effect.

Row | Compound | Potency
1 | CC(C)(C#N)c1cc(Cn2cncn2)cc(C(C)(C)C#N)c1 | inactive
2 | COc1ccc(-c2ccc3cc(C(=O)O)ccc3c2)cc1C12CC3CC(CC(C3)C1)C2 | inactive
3 | C[C@@H](NCCCc1cccc(C(F)(F)F)c1)c1cccc2ccccc12 | inactive
4 | C[C@]12C=CC(=O)C=C1CC[C@@H]1[C@@H]2C(=O)C[C@@]2(C)[C@H]1CC[C@]2(O)C(=O)CO | inactive
5 | Cc1ncc([N+](=O)[O-])n1CCO | inactive
6 | O=P(O)(O)C(O)(Cc1cccnc1)P(=O)(O)O | inactive
7 | Cc1onc(-c2ccccc2Cl)c1C(=O)N[C@@H]1C(=O)N2[C@@H]1SC(C)(C)[C@@H]2C(=O)O | inactive
8 | CCN[C@H]1C[C@H](C)S(=O)(=O)c2sc(S(N)(=O)=O)cc21 | inactive
9 | COc1cc2ncnc(Nc3cccc(Cl)c3)c2cc1OC | 0.264 µM (active)
10 | Cc1noc(NS(=O)(=O)c2ccc(N)cc2)c1C | inactive
11 | CCn1cc(C(=O)O)c(=O)c2cc(F)c(N3CCN(C)CC3)cc21 | inactive
12 | CN1CCN(c2c(F)cc3c(=O)c(C(=O)O)cn4c3c2OCN4C)CC1 | inactive
13 | CC(C)Cn1cnc2c(N)nc3ccccc3c21 | 16.6 µM (active)
14 | CC1CC2C3CCC4=CC(=O)C=C[C@]4(C)[C@@]3(F)[C@@H](O)C[C@]2(C)[C@@]1(O)C(=O)CO (stereo partly specified) | 2.64 µM (active)
15 | COCCCOc1cc(C[C@@H](C[C@H](N)[C@@H](O)C[C@H](C(=O)NCC(C)(C)C(N)=O)C(C)C)C(C)C)ccc1OC | inactive
16 | CCn1cc(C(=O)O)c(=O)c2cc(F)c(N3CCNCC3)cc21 | inactive
